According to PubChem BioAssay (NCI):
Compounds without any hit were thinned out: in the full panel of roughly 79,000, 15% have a hit. Activity calls are given as the source filed them. No stated cut-off is given here; in the data, active means growth inhibition above about 70%; inactive means the rest.

How the values were obtained:
[1] = NCI Yeast Anticancer Drug Screen. Data for the rad50 strain (AID 155);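 further: 0% = growth of vehicle-only cultures of the same strain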; details: S. cerevisiae rad50 strain growth inhibition, hits give high values
Method in brief: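 Genetically altered yeast (DNA repair pathway); compound treatment; growth inhibition vs vehicle ctrl.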

[2] = NCI Yeast Anticancer Drug Screen. Data for the mec2-1 strain (AID 157); details: S. cerevisiae mec2-1 strain, hits give high values
Method in brief: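 Using mec2-1 yeast: add compound, measure growth, express inhibition versus vehicle-treated cultures.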

[3] = NCI Yeast Anticancer Drug Screen. Data for the sgs1 mgt1 strain (AID 161);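 further: 0% = growth of cultures given vehicle only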; details: S. cerevisiae sgs1 mgt1 strain, hits give high values
Method in brief: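 Yeast cells carrying a defined DNA-repair defect were exposed to test compounds. Growth inhibition was measured relative to vehicle-treated controls.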

[4] = NCI Yeast Anticancer Drug Screen. Data for the cln2 rad14 strain (AID 165);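 further: 0% = growth equal to vehicle treated cultures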; details: S. cerevisiae cln2 rad14 strain, hits give high values
Method in brief: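 Yeast strain cln2 rad14, bearing defects in cell cycle control and DNA repair, serves as the test system; values reflect growth inhibition compared with vehicle.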

[5] = NCI Yeast Anticancer Drug Screen. Data for the bub3 strain (AID 167); details: S. cerevisiae bub3 mutant strain, hits give high values
Method in brief: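 Yeast carrying a defined mutation is treated with each compound, and growth is compared with that of vehicle-exposed cells to give inhibition.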

[6] = NCI Yeast Anticancer Drug Screen. Data for the mlh1 rad18 strain (AID 175); details: S. cerevisiae mlh1 rad18 strain growth inhibition, hits give high values
Method in brief: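 Steps: expose repair-defective yeast to compound; measure growth; express inhibition against vehicle-treated controls.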

[7] = at 5.0 µM (retest, dose inferred, filed as 0.5)
[8] = at 50.0 µM (retest, dose inferred, filed as 5.0)

Measured: growth inhibition

O=[N+]([O-])c1ccc(Sc2ccsc2)c([N+](=O)[O-])c1
active: [1]; [8] 79% | [2]; [8] 87% | [3]; [8] 93% | [5]; [8] 86% | [6]; [8] 96% | [6]; at 50.0 µM 78.8%
inactive: [1]; [7] 4% | [1]; at 50.0 µM 46.5% | [2]; [7] 14% | [2]; at 50.0 µM 34.5% | [3]; [7] 21% | [3]; at 50.0 µM 48.5% | [4]; [7] 4% | [4]; [8] 61% | [4]; at 50.0 µM 31.8% | [5]; [7] 11% | [5]; at 50.0 µM 41.5% | [6]; [7] 45%

Clc1cc2c(c3ncccc13)OCN(CCc1ccccc1)C2
inactive: [1]; [7] 5% | [1]; [8] 8% | [2]; [7] -3% | [2]; [8] -5% | [3]; [7] 2% | [3]; [8] 7% | [4]; [7] 1% | [4]; [8] 16% | [5]; [7] 4% | [5]; [8] 0% | [5]; at 50.0 µM 69.6% | [6]; [7] 2% | [6]; [8] 10%
active: [1]; at 50.0 µM 98.7% | [2]; at 50.0 µM 94.2% | [3]; at 50.0 µM 99.2% | [4]; at 50.0 µM 78.5% | [6]; at 50.0 µM 98.4%

N#Cc1c(Cl)cc(Cl)n2c1nc1ccccc12
active: [1]; [8] 97% | [1]; at 50.0 µM 91.2% | [2]; [8] 99% | [2]; at 50.0 µM 94% | [3]; [8] 100% | [3]; at 50.0 µM 93% | [4]; [8] 99% | [4]; at 50.0 µM 91.7% | [5]; [8] 99% | [5]; at 50.0 µM 91.3% | [6]; [8] 97% | [6]; at 50.0 µM 92.3%
inactive: [1]; [7] 46% | [2]; [7] 29% | [3]; [7] 56% | [4]; [7] 43% | [5]; [7] 56% | [6]; [7] 43%

COc1ccc(C2(O)c3ccccc3C(=O)C2c2ccccn2)cc1 (configuration not stated)
inactive: [1]; [8] 10% | [2]; [8] -5% | [3]; [8] -1% | [4]; [8] -1% | [5]; [8] 7% | [6]; [8] 4%
active: [1]; [7] 99% | [1]; at 50.0 µM 99% | [2]; [7] 98% | [2]; at 50.0 µM 99% | [3]; [7] 98% | [3]; at 50.0 µM 99.3% | [4]; [7] 97% | [4]; at 50.0 µM 98.8% | [5]; [7] 99% | [5]; at 50.0 µM 99.3% | [6]; [7] 99% | [6]; at 50.0 µM 98.9%

Cc1[nH]c2ccccc2c1C(C)CC(O)c1ccccc1 (configuration not stated)
active: [1]; at 50.0 µM 95% | [2]; [8] 73% | [2]; at 50.0 µM 85.5% | [3]; at 50.0 µM 90.2% | [4]; at 50.0 µM 95.8% | [5]; at 50.0 µM 88.7% | [6]; [8] 88% | [6]; at 50.0 µM 95.2%
inactive: [1]; [7] 5% | [1]; [8] 68% | [2]; [7] -4% | [3]; [7] 2% | [3]; [8] 62% | [4]; [7] 11% | [4]; [8] 29% | [5]; [7] 3% | [5]; [8] 67% | [6]; [7] 8%

O=C(Cc1csc2[n+]1C(=O)/C(=C/c1cccc([N+](=O)[O-])c1)S2)Nc1ccccc1
inactive: [1]; [7] -5% | [1]; [8] -3% | [1]; at 50.0 µM 41.3% | [2]; [7] -16% | [2]; [8] -5% | [2]; at 50.0 µM 44.2% | [3]; [7] -8% | [3]; [8] 11% | [3]; at 50.0 µM 24% | [4]; [7] -24% | [4]; [8] -17% | [4]; at 50.0 µM 37.5% | [5]; [7] -5% | [5]; [8] 17% | [5]; at 50.0 µM 10.8% | [6]; [7] -3% | [6]; [8] -9% | [6]; at 50.0 µM 33.9%

Nc1ccc(S(=O)(=O)Nc2nc3ccccc3nc2N2CCCCC2)cc1
inactive: [1]; [7] 29% | [1]; [8] 46% | [1]; at 50.0 µM 51.8% | [2]; [7] 35% | [2]; [8] 44% | [2]; at 50.0 µM 40.8% | [3]; [7] 32% | [3]; at 50.0 µM 64.7% | [4]; [7] 36% | [4]; at 50.0 µM 32.3% | [5]; [7] 30% | [6]; [7] 44% | [6]; [8] 60%
active: [3]; [8] 94% | [4]; [8] 91% | [5]; [8] 96% | [5]; at 50.0 µM 76.4% | [6]; at 50.0 µM 85.9%

Cc1cc(O)n(Cc2ccccc2)c(=O)c1
inactive: [1]; [7] -151% | [1]; [8] 34% | [1]; at 50.0 µM 48.5% | [2]; [7] -51% | [2]; [8] -36% | [2]; at 50.0 µM 9.75% | [3]; [7] -67% | [3]; [8] 33% | [3]; at 50.0 µM 34.6% | [4]; [7] -60% | [4]; [8] -45% | [4]; at 50.0 µM -4.75% | [5]; [7] -70% | [5]; [8] 4% | [5]; at 50.0 µM 47.9% | [6]; [7] -123% | [6]; [8] 7% | [6]; at 50.0 µM 67.1%

CCCCCCOC(=O)Nc1ccc(S(=O)(=O)N2CCCCC2)cc1
inactive: [1]; [7] -7% | [1]; [8] 47% | [1]; at 50.0 µM 35.5% | [2]; [7] -9% | [2]; [8] 56% | [2]; at 50.0 µM 28.1% | [3]; [7] 7% | [3]; [8] 66% | [3]; at 50.0 µM 50.5% | [4]; [7] -87% | [4]; [8] 44% | [4]; at 50.0 µM 7.35% | [5]; [7] -10% | [5]; [8] 41% | [6]; [7] -1% | [6]; [8] 46% | [6]; at 50.0 µM 52.5%
active: [5]; at 50.0 µM 73.8%
